# In all, about 5,500 compounds went through this assay and about 2,000 (36%) were called active. Not shown: some 18% with an inconclusive outcome. The list shows a part of the results. Unmarked numbers belong to inactive results. Rule as the data show it: active = normalized growth mostly below about 0.91 (no sharp cut-off); inconclusive = no clear call, values can overlap the other calls; inactive = mostly above about 0.92.
# Assay: chemical genetic growth profiling, strain panel (AID 1159580);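 also: tested at 20 µM; growth read once vehicle control cultures reached saturation at 30 °C; 1 = growth at the plate median or of vehicle wells; lower values mean less growth of the strain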
# Details: growth OD
# [1] = S. cerevisiae deletion strains, locus YAL013W, strain DEP1, active compounds read low
# [2] = S. cerevisiae deletion strains, locus YBR229C, strain ROT2, active compounds read low
# [3] = S. cerevisiae deletion strains, locus YCL061C, strain MRC1, active compounds read low
# [4] = S. cerevisiae deletion strains, locus YDL101C, strain DUN1, active compounds read low
# [5] = S. cerevisiae deletion strains, locus YDR150W, strain NUM1, active compounds read low
# [6] = S. cerevisiae deletion strains, locus YEL061C, strain CIN8, active compounds read low
# [7] = S. cerevisiae deletion strains, locus YGR078C, strain PAC10, active compounds read low
# [8] = S. cerevisiae deletion strains, locus YHR030C, strain SLT2, active compounds read low
# [9] = S. cerevisiae deletion strains, locus YHR087W, strain rtc3, active compounds read low
# [10] = S. cerevisiae deletion strains, locus YJL187C, strain SWE1, active compounds read low
# [11] = S. cerevisiae deletion strains, locus YJR043C, strain POL32, active compounds read low
# [12] = S. cerevisiae deletion strains, locus YJR075W, strain HOC1, active compounds read low
# [13] = S. cerevisiae deletion strains, locus YLR039C, strain RIC1, active compounds read low
# [14] = S. cerevisiae deletion strains, locus YLR058C, strain SHM2 (second series), active compounds read low
# [15] = S. cerevisiae deletion strains, locus YLR085C, strain ARP6, active compounds read low
# [16] = S. cerevisiae deletion strains, locus YLR262C, strain YPT6, active compounds read low
# [17] = S. cerevisiae deletion strains, locus YML094W, strain GIM5, active compounds read low
# [18] = S. cerevisiae deletion strains, locus YMR219W, strain ESC1, active compounds read low
# [19] = S. cerevisiae deletion strains, locus YMR263W, strain SAP30, active compounds read low
# [20] = S. cerevisiae deletion strains, locus YNL153C, strain GIM3, active compounds read low
# [21] = S. cerevisiae deletion strains, locus YNL298W, strain CLA4 (second series), active compounds read low
# [22] = S. cerevisiae deletion strains, locus YNL322C, strain KRE1, active compounds read low
# [23] = S. cerevisiae deletion strains, locus YNR030W, strain Alg12, active compounds read low
# [24] = S. cerevisiae deletion strains, locus YOL006C, strain TOP1, active compounds read low
# [25] = S. cerevisiae deletion strains, locus YPL055C, strain LGE1, active compounds read low
# [26] = S. cerevisiae deletion strains, locus YPL241C, strain CIN2, active compounds read low
# [27] = S. cerevisiae deletion strains, locus YPR135W, strain CTF4, active compounds read low
# [28] = S. cerevisiae deletion strains, locus YNL128W, strain TEP1, active compounds read low
# [29] = S. cerevisiae strains, strain wild type, active compounds read low
smiles,measurement,setting,value
CCCn1c(=O)c(C#N)cn(-c2ccc(Cl)cc2)c1=O,normalized growth,[1],1.01
same,normalized growth,[2],0.986
same,normalized growth,[3],1.01
same,normalized growth,[4],0.991
same,normalized growth,[5],1.02
same,normalized growth,[6],0.97
same,normalized growth,[7],0.996
same,normalized growth,"S. cerevisiae deletion strains, locus YGR229C, strain SMI1, active compounds read low",0.997
same,normalized growth,[8],0.937
same,normalized growth,[9],0.977
same,normalized growth,[10],0.93 (active)
same,normalized growth,[11],1.02
same,normalized growth,[12],1.01
same,normalized growth,[13],0.759 (active)
same,normalized growth,[14],0.986
same,normalized growth,[15],0.893
same,normalized growth,[16],0.821
same,normalized growth,[17],0.963
same,normalized growth,[18],0.99
same,normalized growth,[19],1
same,normalized growth,[20],1
same,normalized growth,[21],0.961
same,normalized growth,[22],0.979
same,normalized growth,[23],0.99
same,normalized growth,[24],0.924
same,normalized growth,[25],1.04
same,normalized growth,[26],0.982
same,normalized growth,[27],1.03
CC(C)n1cc(C#N)c(=O)n(Cc2ccccc2)c1=O,normalized growth,[1],0.992
same,normalized growth,[2],0.994
same,normalized growth,[3],0.991
same,normalized growth,[4],1.02
same,normalized growth,[5],0.923
same,normalized growth,[6],1
same,normalized growth,[7],0.991
same,normalized growth,[8],0.983
same,normalized growth,[9],0.989
same,normalized growth,[10],0.977
same,normalized growth,[12],0.999
same,normalized growth,[13],1.01
same,normalized growth,[14],1
same,normalized growth,[15],0.999
same,normalized growth,[16],1.04
same,normalized growth,[17],0.988
same,normalized growth,[18],1
same,normalized growth,[19],0.967
same,normalized growth,[28],0.994
same,normalized growth,[20],0.984
same,normalized growth,[21],1.05
same,normalized growth,[22],0.996
same,normalized growth,[23],1.01
same,normalized growth,[25],0.979
same,normalized growth,[26],1
same,normalized growth,[27],0.994
same,normalized growth,[29],1.01
CCOC(=O)Cn1c(=O)c(C#N)cn(C(C)C)c1=O,normalized growth,[1],1.01
same,normalized growth,[2],1.01
same,normalized growth,[3],0.993
same,normalized growth,[4],1.02
same,normalized growth,"S. cerevisiae deletion strains, locus YDL134C, strain PPH21, active compounds read low",1.01
same,normalized growth,[5],1.02
same,normalized growth,[6],0.988
same,normalized growth,[7],1.01
same,normalized growth,[8],1.03
same,normalized growth,[9],1
same,normalized growth,[10],1
same,normalized growth,[11],0.998
same,normalized growth,[12],1.02
same,normalized growth,[13],1.02
same,normalized growth,[14],1.01
same,normalized growth,[15],0.976
same,normalized growth,[16],1.01
same,normalized growth,[17],1
same,normalized growth,[18],1.01
same,normalized growth,[19],1
same,normalized growth,[28],0.98
same,normalized growth,[20],1
same,normalized growth,[21],1.04
same,normalized growth,[22],1.01
same,normalized growth,[23],1.02
same,normalized growth,[24],1.03
same,normalized growth,[25],0.984
same,normalized growth,[26],1.02
same,normalized growth,[27],1.02
same,normalized growth,[29],1.01
